Consider five compounds from ChEMBL document CHEMBL1961873, “Compounds: GSK PKIS; Assays: Nanosyn kinase panel” (2012).

Test [1] concerns the target T1, Serine/threonine-protein kinase D2 (Homo sapiens) (UniProt Q9BZL6).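 Note: mean value of PRKD2 inhibition, from the GSK PKIS screening panel.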
T1 sequence (whole entry): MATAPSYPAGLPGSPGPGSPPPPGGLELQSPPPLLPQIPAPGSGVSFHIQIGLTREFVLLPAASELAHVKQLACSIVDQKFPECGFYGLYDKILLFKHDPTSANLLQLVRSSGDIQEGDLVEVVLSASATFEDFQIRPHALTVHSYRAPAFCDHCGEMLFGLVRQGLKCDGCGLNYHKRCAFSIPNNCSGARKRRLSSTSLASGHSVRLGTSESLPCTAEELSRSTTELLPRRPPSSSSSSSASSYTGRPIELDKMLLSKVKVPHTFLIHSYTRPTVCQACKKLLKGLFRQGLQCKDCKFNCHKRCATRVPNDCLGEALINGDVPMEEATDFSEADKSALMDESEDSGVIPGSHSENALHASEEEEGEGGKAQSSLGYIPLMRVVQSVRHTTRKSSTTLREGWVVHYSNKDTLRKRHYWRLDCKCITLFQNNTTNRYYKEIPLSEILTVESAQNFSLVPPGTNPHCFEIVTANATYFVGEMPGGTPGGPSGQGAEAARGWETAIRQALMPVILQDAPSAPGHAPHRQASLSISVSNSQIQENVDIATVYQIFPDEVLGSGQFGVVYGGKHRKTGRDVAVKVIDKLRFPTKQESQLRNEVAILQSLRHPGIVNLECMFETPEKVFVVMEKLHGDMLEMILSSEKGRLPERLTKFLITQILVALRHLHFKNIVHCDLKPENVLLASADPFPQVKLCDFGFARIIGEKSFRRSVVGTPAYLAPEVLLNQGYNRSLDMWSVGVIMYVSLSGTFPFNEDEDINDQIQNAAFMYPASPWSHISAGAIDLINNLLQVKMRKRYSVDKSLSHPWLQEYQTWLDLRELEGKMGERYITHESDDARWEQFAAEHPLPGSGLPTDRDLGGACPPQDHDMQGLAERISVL
The note with it: at 1 µM.

The target of test [2] is T2, Serine/threonine-protein kinase D3 (Homo sapiens) (UniProt O94806).
T2 sequence (whole entry): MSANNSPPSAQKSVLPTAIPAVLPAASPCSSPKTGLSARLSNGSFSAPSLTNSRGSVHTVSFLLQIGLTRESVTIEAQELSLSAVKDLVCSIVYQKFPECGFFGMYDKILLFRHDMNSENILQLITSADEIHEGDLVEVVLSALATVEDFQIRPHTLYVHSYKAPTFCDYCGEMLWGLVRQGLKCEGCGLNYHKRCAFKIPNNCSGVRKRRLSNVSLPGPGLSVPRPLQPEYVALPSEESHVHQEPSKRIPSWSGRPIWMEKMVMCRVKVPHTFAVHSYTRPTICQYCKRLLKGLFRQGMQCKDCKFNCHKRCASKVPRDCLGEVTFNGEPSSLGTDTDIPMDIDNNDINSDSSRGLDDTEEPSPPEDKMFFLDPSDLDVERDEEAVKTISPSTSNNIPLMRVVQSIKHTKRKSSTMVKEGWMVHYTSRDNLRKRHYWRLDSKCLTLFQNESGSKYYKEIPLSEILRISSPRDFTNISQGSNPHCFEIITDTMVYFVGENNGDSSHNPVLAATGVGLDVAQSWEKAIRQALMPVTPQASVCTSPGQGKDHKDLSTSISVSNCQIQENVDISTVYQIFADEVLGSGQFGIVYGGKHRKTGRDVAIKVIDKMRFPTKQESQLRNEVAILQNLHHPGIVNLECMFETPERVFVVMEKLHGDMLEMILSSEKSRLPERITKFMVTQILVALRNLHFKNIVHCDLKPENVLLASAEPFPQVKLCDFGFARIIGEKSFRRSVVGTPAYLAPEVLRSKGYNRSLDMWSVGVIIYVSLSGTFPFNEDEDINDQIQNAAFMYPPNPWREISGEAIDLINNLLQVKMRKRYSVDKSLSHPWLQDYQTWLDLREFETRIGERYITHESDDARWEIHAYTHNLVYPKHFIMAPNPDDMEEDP
The note with it: at 0.1 µM.

Test [3] addresses T2, Serine/threonine-protein kinase D3 (Homo sapiens). Particulars: at 1 µM.
The target in test [4] is T3, cGMP-dependent protein kinase 1 (Homo sapiens) (UniProt Q13976).
T3 sequence (whole entry): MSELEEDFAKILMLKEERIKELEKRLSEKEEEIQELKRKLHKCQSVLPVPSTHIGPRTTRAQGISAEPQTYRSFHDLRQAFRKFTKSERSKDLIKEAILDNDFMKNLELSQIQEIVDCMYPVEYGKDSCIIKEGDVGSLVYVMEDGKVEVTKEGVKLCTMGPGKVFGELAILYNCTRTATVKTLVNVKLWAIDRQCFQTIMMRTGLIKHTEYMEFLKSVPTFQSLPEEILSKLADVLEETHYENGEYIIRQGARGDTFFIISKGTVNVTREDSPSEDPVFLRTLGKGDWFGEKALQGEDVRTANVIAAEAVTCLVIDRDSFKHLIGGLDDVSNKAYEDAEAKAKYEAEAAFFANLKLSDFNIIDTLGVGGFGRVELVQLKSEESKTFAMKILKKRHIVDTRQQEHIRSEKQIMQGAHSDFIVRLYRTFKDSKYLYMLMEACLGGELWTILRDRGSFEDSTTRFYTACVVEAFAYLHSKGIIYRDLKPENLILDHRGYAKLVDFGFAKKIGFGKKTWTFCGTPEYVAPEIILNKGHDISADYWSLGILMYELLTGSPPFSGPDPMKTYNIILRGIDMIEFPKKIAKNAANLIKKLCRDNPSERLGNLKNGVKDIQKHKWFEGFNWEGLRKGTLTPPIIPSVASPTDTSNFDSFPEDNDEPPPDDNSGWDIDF
Particulars: at 0.1 µM.

The target in test [5] is T3, cGMP-dependent protein kinase 1 (Homo sapiens). The note with it: at 1 µM.
In test [6] the target is T4, cGMP-dependent protein kinase 2 (Homo sapiens) (UniProt Q13237).
T4 sequence (whole entry): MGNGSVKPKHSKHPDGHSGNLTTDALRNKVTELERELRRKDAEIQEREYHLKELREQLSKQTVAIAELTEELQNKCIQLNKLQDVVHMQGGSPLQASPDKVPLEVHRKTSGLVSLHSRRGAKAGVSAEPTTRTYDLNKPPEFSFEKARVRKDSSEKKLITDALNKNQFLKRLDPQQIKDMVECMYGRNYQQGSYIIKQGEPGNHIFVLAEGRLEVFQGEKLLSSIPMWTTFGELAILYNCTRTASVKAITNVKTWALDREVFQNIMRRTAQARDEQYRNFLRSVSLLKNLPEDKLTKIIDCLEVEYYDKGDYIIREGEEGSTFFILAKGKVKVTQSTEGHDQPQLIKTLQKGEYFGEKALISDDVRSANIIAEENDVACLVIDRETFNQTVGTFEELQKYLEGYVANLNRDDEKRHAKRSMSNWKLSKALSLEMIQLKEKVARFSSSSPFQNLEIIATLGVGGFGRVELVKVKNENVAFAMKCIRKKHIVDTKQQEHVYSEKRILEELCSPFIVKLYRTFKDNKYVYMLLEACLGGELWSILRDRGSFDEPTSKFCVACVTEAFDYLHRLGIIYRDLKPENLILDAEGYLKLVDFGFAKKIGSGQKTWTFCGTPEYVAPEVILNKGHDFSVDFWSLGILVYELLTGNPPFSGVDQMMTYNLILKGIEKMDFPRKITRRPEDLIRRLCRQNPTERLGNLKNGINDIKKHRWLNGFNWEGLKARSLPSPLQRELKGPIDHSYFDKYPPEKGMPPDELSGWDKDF
Particulars: at 0.1 µM.

Test [7] has as its target T4, cGMP-dependent protein kinase 2 (Homo sapiens). Particulars: at 1 µM.
Test [8] concerns the target T5, cAMP-dependent protein kinase catalytic subunit PRKX (Homo sapiens) (UniProt P51817).
T5 sequence (whole entry): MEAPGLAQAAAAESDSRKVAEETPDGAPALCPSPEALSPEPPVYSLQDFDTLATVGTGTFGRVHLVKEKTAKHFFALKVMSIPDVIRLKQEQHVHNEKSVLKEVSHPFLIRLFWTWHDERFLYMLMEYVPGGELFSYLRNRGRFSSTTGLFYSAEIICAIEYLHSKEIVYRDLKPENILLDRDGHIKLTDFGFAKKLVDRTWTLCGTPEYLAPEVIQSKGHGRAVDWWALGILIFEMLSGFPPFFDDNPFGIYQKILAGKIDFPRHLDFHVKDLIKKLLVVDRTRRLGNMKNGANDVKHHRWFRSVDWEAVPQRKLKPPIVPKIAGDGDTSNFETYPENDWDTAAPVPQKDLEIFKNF
Particulars: at 0.1 µM.

Test [9] deals with T5, cAMP-dependent protein kinase catalytic subunit PRKX (Homo sapiens). The note with it: at 1 µM.
The target of test [10] is Rho-associated protein kinase 1 (Homo sapiens) (UniProt Q13464). Particulars: at 0.1 µM.
Test [11] has the same target. The note with it: at 1 µM.
Test [12] addresses Rho-associated protein kinase 2 (Homo sapiens) (UniProt O75116). The note with it: at 0.1 µM.
Test [13] has the same target. Particulars: at 1 µM.
The target in test [14] is Ribosomal protein S6 kinase alpha-1 (Homo sapiens) (UniProt Q15418). Particulars: at 0.1 µM.
Chain of Ribosomal protein S6 kinase alpha-1 (Homo sapiens) (Q15418 whole entry): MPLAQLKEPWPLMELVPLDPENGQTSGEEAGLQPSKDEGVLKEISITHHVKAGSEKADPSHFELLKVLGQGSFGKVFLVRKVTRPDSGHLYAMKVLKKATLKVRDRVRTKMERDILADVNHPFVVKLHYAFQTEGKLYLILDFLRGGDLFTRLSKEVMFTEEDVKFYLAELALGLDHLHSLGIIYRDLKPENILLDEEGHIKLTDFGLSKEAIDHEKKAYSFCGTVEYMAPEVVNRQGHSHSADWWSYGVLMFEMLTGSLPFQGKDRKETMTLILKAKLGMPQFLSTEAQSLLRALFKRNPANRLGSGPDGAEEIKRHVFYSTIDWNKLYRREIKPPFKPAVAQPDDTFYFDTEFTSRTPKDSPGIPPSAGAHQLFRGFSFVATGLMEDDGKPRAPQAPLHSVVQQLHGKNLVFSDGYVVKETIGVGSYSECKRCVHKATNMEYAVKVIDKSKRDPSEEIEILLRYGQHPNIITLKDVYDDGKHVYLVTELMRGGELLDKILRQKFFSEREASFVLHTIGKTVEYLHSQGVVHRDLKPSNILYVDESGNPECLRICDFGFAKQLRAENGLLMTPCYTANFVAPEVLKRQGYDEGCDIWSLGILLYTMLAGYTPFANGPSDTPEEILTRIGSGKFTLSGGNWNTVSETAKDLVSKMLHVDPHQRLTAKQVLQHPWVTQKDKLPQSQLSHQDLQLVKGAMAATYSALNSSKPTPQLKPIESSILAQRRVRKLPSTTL
The target is the same in test [15]. The note with it: at 1 µM.
Test [16] addresses Ribosomal protein S6 kinase alpha-3 (Homo sapiens) (UniProt P51812). Particulars: at 0.1 µM.
For test [17] the target is unchanged. Particulars: at 1 µM.
Test [18] has as its target Ribosomal protein S6 kinase alpha-2 (Homo sapiens) (UniProt Q15349). Particulars: at 0.1 µM.
The target is the same in test [19]. Particulars: at 1 µM.
In test [20] the target is Ribosomal protein S6 kinase alpha-6 (Homo sapiens) (UniProt Q9UK32). The note with it: at 0.1 µM.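 Note: reported value is the mean inhibition of RSK4, from the GSK PKIS kinase inhibitor screen.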
Chain of Ribosomal protein S6 kinase alpha-6 (Homo sapiens) (Q9UK32 whole entry): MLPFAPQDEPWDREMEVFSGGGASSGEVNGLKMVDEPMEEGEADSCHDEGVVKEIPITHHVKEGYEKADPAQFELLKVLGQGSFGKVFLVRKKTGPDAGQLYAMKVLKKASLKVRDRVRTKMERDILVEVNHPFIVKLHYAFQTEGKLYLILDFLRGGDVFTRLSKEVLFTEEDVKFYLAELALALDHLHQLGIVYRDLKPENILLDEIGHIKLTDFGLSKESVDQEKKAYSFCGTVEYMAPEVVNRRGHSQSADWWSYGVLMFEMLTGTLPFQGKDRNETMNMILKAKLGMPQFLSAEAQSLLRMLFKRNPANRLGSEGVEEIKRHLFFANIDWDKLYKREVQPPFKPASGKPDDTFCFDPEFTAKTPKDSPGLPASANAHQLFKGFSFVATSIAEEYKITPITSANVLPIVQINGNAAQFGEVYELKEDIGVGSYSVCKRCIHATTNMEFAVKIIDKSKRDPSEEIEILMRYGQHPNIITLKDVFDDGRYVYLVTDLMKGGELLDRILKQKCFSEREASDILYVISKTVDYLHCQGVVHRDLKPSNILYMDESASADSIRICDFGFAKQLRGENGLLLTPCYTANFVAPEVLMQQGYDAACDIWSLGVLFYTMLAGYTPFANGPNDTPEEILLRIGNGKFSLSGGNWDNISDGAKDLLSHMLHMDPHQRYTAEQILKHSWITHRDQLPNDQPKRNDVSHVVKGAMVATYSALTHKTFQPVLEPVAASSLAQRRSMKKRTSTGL

Chain of Ribosomal protein S6 kinase alpha-3 (Homo sapiens) (P51812 whole entry): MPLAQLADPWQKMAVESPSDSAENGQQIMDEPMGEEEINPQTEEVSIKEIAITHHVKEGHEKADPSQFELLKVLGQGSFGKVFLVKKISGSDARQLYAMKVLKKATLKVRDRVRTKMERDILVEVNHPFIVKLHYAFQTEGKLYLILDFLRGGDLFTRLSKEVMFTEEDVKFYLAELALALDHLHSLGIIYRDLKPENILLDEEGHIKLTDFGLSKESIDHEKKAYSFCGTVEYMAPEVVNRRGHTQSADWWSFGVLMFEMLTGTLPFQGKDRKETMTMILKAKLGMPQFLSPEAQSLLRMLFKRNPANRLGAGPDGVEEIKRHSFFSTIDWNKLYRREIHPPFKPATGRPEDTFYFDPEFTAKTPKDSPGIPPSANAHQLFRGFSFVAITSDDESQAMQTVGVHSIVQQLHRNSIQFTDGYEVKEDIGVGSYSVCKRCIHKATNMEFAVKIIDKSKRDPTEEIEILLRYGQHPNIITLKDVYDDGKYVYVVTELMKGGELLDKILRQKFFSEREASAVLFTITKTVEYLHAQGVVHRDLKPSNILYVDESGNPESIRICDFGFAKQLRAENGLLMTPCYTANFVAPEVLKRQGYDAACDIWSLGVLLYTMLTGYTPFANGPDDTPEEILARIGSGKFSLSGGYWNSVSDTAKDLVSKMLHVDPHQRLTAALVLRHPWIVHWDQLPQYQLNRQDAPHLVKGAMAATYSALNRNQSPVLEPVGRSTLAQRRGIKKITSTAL
Chain of Rho-associated protein kinase 2 (Homo sapiens) (O75116 whole entry, looked up): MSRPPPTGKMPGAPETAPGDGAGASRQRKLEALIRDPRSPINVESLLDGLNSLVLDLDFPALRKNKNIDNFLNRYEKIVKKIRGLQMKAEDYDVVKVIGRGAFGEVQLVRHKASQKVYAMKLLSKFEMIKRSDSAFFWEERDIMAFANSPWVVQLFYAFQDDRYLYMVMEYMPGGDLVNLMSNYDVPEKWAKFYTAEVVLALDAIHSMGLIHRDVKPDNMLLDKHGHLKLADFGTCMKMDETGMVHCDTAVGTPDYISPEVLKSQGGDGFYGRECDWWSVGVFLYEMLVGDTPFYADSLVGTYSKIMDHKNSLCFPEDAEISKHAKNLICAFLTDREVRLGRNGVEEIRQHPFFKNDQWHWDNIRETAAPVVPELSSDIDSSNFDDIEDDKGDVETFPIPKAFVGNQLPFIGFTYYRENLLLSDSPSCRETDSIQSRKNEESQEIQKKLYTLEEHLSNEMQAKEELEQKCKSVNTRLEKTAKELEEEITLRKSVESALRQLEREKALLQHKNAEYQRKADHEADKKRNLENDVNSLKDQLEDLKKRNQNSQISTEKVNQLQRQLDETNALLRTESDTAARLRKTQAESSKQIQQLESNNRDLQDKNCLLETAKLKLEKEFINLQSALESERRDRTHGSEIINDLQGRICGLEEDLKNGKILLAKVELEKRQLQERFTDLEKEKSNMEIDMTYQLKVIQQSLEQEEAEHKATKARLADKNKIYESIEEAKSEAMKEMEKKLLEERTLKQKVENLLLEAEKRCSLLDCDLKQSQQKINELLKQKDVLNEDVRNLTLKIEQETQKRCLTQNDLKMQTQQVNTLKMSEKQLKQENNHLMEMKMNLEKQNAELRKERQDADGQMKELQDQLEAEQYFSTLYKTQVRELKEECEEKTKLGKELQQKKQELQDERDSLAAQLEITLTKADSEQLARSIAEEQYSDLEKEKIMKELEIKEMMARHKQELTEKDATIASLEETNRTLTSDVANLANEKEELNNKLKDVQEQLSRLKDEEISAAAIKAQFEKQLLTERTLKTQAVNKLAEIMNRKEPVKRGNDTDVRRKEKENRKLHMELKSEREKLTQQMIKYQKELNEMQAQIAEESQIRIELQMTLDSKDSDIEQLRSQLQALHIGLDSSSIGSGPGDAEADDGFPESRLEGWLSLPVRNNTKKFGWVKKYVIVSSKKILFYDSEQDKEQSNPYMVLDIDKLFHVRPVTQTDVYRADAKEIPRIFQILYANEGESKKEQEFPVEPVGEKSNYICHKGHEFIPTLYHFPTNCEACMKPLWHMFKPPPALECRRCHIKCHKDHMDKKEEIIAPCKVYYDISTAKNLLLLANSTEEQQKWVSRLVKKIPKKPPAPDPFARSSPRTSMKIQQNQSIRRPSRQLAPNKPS
Chain of Ribosomal protein S6 kinase alpha-2 (Homo sapiens) (Q15349 whole entry): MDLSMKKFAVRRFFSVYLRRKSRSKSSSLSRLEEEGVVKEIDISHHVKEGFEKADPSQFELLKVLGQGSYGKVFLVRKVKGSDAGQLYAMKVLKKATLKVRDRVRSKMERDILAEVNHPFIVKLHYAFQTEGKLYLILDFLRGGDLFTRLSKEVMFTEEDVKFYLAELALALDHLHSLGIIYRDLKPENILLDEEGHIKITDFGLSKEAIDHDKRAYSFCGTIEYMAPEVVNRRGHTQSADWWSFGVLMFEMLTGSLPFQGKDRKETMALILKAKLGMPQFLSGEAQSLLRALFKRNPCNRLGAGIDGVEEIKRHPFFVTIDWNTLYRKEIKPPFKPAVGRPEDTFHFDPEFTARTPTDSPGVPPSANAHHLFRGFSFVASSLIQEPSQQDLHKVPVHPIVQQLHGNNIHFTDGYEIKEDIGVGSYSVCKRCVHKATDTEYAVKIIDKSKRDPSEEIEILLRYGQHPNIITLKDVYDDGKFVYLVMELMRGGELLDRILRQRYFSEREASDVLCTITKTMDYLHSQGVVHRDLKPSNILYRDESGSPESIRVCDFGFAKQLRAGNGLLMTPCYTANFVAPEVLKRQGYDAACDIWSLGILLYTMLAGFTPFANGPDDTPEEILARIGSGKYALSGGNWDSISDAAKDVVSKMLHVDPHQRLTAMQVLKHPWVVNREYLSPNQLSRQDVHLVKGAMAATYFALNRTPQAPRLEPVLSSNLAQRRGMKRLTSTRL

`Cc1cc(O)cc(C)c1/C=C/c1cncc(C(N)=O)c1`: the inhibition – broadly, the drop in the measured response relative to a control, in per cent – in test [1] stood at 2.16%; in test [2], 3.14%; in [3], 2.74%; in [4], 2.79%; in test [5], 5.83%; in [6], 0.33%. For the same compound, the inhibition was determined as 3.49% in [7]; 1.71% in test [8]; 3.29% in [9]; 2.2% in [10]; 3.29% in test [11]; 3.18% in test [12]. Also, the inhibition in [13] is 2.02%; in test [14], 0.33%; in test [15] it was -0.09%; in [16] it was 1.07%; in test [17], -0.35%; in [18], 1.1%. For the same compound, the results for the inhibition in [19] and in test [20] were 1.48% and 0.72%, respectively.
Turning to `CS(=O)(=O)CCNCc1ccc(-c2ccc3ncnc(Nc4ccc(OCc5ccccc5)cc4)c3c2)o1`, the inhibition in test [1] was determined as 2.54%; in test [2] it was 3.53%; in test [3], 3.51%; in test [4] it was 2.37%; in test [5], 1.88%; in test [6], 2.69%. Further, the inhibition in [7] came out at 2.6%; in test [8] it was 1.54%; in [9], 1.49%; in [10] it was 1.22%; in [11] it was 1.69%; in test [12], 2.02%. In addition, the inhibition is 2.23% in test [13]; 2.15% in test [14]; 3.81% in test [15]; 2.27% in test [16]; 2.78% in test [17]; 3.11% in test [18]. Also, the inhibition in test [19] came to 4.28%; in test [20], 2.96%.
Turning to `CCn1c(-c2nonc2N)nc2cncc(C(=O)NCCNC)c21`, the inhibition amounted to 5.38% in test [1]; 5.66% in [2]; 6.85% in [3]; 36.2% in test [4]; 70% in test [5]; 61.7% in test [6]. The inhibition in test [7] was determined as 73.8%; in test [8], 18.4%; in test [9], 63.9%; in [10], 71.8%; in test [11], 91.6%; in test [12] it was 80.6%. Moreover, the inhibition was 90.4% in test [13]; 62.3% in test [14]; 88.3% in test [15]; 54.5% in test [16]; 78.7% in test [17]; 25.4% in test [18]. Besides, the inhibition in test [19] stood at 73.8%; in [20] it was 9.72%.
In the case of `O=C1Nc2ccccc2/C1=C1\CCc2cc(O)ccc21`, the inhibition in test [1] came to 15.4%; in test [2], 6.3%; in test [3], 11.8%; in test [4], 3.61%; in test [5] it was 8.21%; in test [6], 4.25%. The inhibition turned out to be 16.7% in [7]; 2.86% in test [8]; 3.03% in [9]; 1.2% in test [10]; 2.49% in [11]; 2.95% in test [12]. The inhibition in test [13] worked out at 3.95%; in [14] it was 5.76%; in [15] it was 28.4%; in test [16] it was 4.82%; in test [17], 27%; in test [18], 9.8%. Further, the inhibition in test [19] came to 42.1%; in test [20], 7.24%.
Take `Cc1ccc(-c2cc3c(NC(=O)C4CC4)ncnc3o2)cc1`: the inhibition worked out at 6.17% in test [1]; 5.27% in [2]; 7.32% in test [3]; 3.82% in test [4]; 5.54% in [5]; 1.95% in test [6]. Also, the inhibition in [7] was 4.28%; in test [8] it was 1.05%; in test [9], 0.33%; in test [10], 1.09%; in [11], 2.27%; in test [12] it was 2.81%. The inhibition in test [13] amounted to 1.43%; in [14], 2.52%; in test [15], 4.28%; in [16], 1.27%; in test [17] it was 2.17%; in [18] it was 2.35%. Further, the values for the inhibition in test [19] and in test [20] were 2.3% and 0.9%, respectively.
